# From PubChem BioAssay
# HEK293 cAMP cs – parental HEK293 cAMP activation (counter-screen); parental HEK293 CNG cAMP sensor, membrane potential fluorescence; Potency, µM (titrated, usually from 57.1 µM), for inactives: at the top dose activation, actives largely listed as activators; actives 2.5% (n = 73,000); AID 938; also: % of control where 0% means no effect; nearly all actives have a fitted effect of over 55% in size
#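 Parental HEK 293 cells stably expressing a cAMP-gated CNG channel were loaded with membrane potential dye containing 100 uM RO 20-1724 for 60 min. Compound added for 30 min; depolarization read as fluorescence intensity at 590 nm.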
# Bst PK mod – alters activity of Bacillus stearothermophilus pyruvate kinase; purified pyruvate kinase, luminescence ATP production; ribose 5-phosphate activator present at AC10; Potency, µM; actives 1.2% (n = 51,000); AID 361; in the data active = potency below about 11 µM; inconclusive = mostly about 12 µM to 25 µM;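 the screen sought inhibitors and activators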;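 also: scaled between full activation by ribose 5 phosphate and full inhibition by luteolin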
# TSHR ag – activates the human thyroid stimulating hormone receptor | P16473 | HEK293-CNG-TSHR cells (CNG channel as cAMP sensor), membrane potential dye, cAMP | Potency, µM (titrated, usually from 57.1 µM), for inactives: at the highest dose activation, actives largely listed as activators | actives 0.48% (n = 73,000) | AID 926; active = well fitted activation curve with a large enough effect in the main read-out, with a control signal flat, not every such curve was filed as active; inconclusive = small, poorly fitted or top-dose-only effect, or a change in a side signal; inactive = no such curve, though single readings can be large or run the other way; % of control where 0% means no effect;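 also: the control signal comes from parental cells without the receptor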
#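 cAMP rise detected as CNG-channel membrane depolarization by fluorescent dye (emission 590 nm), 30 min after compound, following 60 min dye loading containing 100 uM RO 20-1724 at room temperature. Cells: TSHR/CNG HEK 293, with parental CNG HEK 293 as control.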
# FLuc inh – firefly luciferase inhibition; P08659; purified firefly luciferase, luminescence, 8 min; Potency, µM (doses to about 57.1 µM), inactives show at the highest dose activity change, negative = inhibition, most hits filed as inhibitors; actives 2.2% (n = 72,000); also: % is scaled to controls: 0 for no effect and ±100 for the full control effect; nearly all actives have a fitted effect of over 40% in size
# Target sequence (P08659 whole entry, looked up): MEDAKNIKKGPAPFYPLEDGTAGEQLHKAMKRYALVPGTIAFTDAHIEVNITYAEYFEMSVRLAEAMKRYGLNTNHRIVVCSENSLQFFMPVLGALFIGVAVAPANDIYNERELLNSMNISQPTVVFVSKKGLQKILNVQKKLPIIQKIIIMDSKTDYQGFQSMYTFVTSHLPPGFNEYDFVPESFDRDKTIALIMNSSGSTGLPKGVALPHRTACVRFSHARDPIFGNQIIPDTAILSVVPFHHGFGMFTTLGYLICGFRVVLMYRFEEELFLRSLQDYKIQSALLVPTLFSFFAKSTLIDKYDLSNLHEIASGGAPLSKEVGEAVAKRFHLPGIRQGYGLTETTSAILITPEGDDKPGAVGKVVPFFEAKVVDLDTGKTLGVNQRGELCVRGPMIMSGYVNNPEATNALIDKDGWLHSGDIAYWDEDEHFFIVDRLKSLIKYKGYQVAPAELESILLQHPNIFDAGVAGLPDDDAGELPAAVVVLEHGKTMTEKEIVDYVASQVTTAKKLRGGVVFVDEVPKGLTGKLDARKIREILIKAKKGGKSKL
#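 Inhibition of light generation by firefly luciferase from ATP and luciferin was profiled with concentration-response curves per sample, ATP held at 10 uM within the enzyme's linear range. Plates were read by luminescence after an 8-minute ambient incubation.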
# The depositor's hits bear a star; i = inactive; ? = inconclusive; / = not tested or not shown; [ ] = remark or other dose. Rows were chosen to be rich in hits. Some 5.2% of all compounds tested hit in one or more screens of this group. Unless noted, calls follow the shape of the dose curve; as a rule, active = well fitted curve in the direction sought with a large enough effect; inconclusive = small, poorly fitted or top-dose-only effect, or another doubt; inactive = no such curve, though single readings can be large; an effect the other way counts as inactive or inconclusive. Potency is read from the fitted curve at half-maximal effect.
SMILES,HEK293 cAMP cs,Bst PK mod,TSHR ag,FLuc inh
COc1cccc(C(=O)NCCn2ccc3ccccc32)c1,15%,/,-2%,0%
Cn1c(=O)c2c(nc(NCCCO)n2C/C=C/c2ccccc2)n(C)c1=O,3%,>57,7%,1%
Cc1cc(C(F)F)n2ncc(C(=O)NC3CCCCCC3)c2n1,5%,>57,25%,0%
CC(C)c1cc(NCCN2CCOCC2)n2c(nc3ccccc32)c1C#N,/,>26,/,1%[25.5 µM]
COc1ccccc1N1CCN(S(=O)(=O)c2ccc(Cl)s2)CC1,?,11*,?,0%
Cc1cc(NC(=O)c2cc(-c3ccccn3)nc3ccccc23)no1,18%,>57,25%,0%
Cc1ccc(Nc2nc(N)nc(CSc3nccn3C)n2)cc1,0%,/,-2%,20µM*
CCCCC(=O)Nc1cccc(-c2nnc(-c3ccccc3)o2)c1,18%,/,/,-2%
CCn1c(SCC(=O)c2ccc(C)cc2)nnc1-c1ccoc1C,34%,>57,13%,-13%
CC1C(=O)C(C)C(c2ccco2)NC1c1ccco1 (stereo unspecified),5%,>57,0%,5%
O=C(CCNS(=O)(=O)c1cccc2nsnc12)Nc1ccc2c(c1)OCCO2,2%,?,-4%,-2%
CC(=O)NC(Cc1ccc(C(C)C)cc1)C(=O)NC1CCN(c2nc(C)cc(C)n2)CC1 (stereo unspecified),18%,>57,/,-34%
CCC(c1nnnn1CCc1ccccc1)N(Cc1ccco1)Cc1cc2cc(C)cc(C)c2[nH]c1=O (stereo unspecified),13µM*,>57,?,2%
COC(=O)Cc1ccc(NC(=O)c2ccc(Br)o2)cc1,1%,/,-3%,-30%
O=S(=O)(c1ccc2c(c1)nc1n2CCC1)N1CCOCC1,7%,>57,1%,5%
Cn1c(-c2ccc(Br)o2)nc2cc(Br)ccc21,16µM*,/,?,6.3µM*
Cc1noc(C)c1-c1nc(NCc2ccccc2)c2ccccc2n1,25µM*,/,?,-1%[2.29 µM]
Cc1nc(N2CCOCC2)c2cc(-c3ccccc3)sc2n1,25µM*,?,?,?
O=c1/c(=C/c2ccco2)sc2nc(-c3ccccc3Br)nn12,-29%,>57,-19%,-27%
Cc1ccccc1-c1ccc2ncnc(NC3CC3)c2c1,?,/,?,1%[2.29 µM]
COc1cc2ccccc2cc1C(=O)Nc1cccnc1,?,i,?,16µM*
O=C(OCc1nnc(-c2ccccc2)o1)c1ccc2c(c1)OCO2,40µM*,>57,?,5%
COc1ccc(-c2nnc(SC(C)C(=O)Nc3ccc4c(c3)OCCO4)o2)cc1 (stereo unspecified),-11%,/,-1%,20µM*
CCN(C(=O)N(CC)c1ccccc1)c1ccccc1,16µM*,/,?,/
Cc1cccc(Nc2nnc(SCc3cn4ccsc4n3)s2)c1,19%,>57,23%,32µM*
SMILES,HEK293 cAMP cs,Bst PK mod,TSHR ag,FLuc inh
O=C(NCCCN1CCCC1)Nc1cccc2ccccc12,9%,>57,-1%,1%
COc1ccccc1N1CCN(S(=O)(=O)c2cccc3nsnc23)CC1,15%,7.4*,1%,1%
Cc1cccc(C)c1OCC(=O)Nc1cccc(-c2nnc(-c3ccccc3)o2)c1,/,>26,/,0%[25.5 µM]
O=C(CS(=O)(=O)c1ccccc1)c1ccc2c(c1)OCCO2,-3%,i,/,13µM*
O=C(Nc1cccc2ccccc12)OC1C=CS(=O)(=O)C1 (stereo unspecified),32µM*,>57,?,-1%
CCCN(CCC)CCNC(=O)C(NS(=O)(=O)c1ccc2c(c1)CCC(=O)N2)c1ccccc1 (stereo unspecified),-2%,>57,-13%,3%
Cc1ccc(OCCn2c(NC(=O)c3ccco3)nc3ccccc32)cc1,16µM*,>57,?,-5%
NC(=O)c1ccc(-c2ccc(Br)cc2)o1,-2%,5.1*,5%,-24%
c1cncc(-c2nnc(-c3ccco3)o2)c1,4%,>57,-2%,-3%
Cc1cc(C(=O)COc2cccc(-n3cnnn3)c2)c(C)n1-c1ccccc1,25µM*,/,?,13µM*
COC(=O)CC(=O)CSc1nc2c(cc1C#N)CCCCC2,0%,i,-3%,13µM*
O=C(Oc1ccccc1)N1CCC2(CC1)CCN(c1ccccn1)CC2,13µM*,/,?,-2%[11.4 µM]
COc1ccc(CNc2ncncc2-c2ccccc2Cl)c(OC)c1,32µM*,/,?,-2%[2.29 µM]
O=C1C=C(NCc2ccco2)C2(CCCCC2)O1,?,/,?,5%
O=C(c1cc2ccccc2oc1=O)N1CCN(c2ccc(N3CCOCC3)nn2)CC1,4%,/,-5%,16µM*
COc1cc2ccccc2cc1C(=O)Nc1ccc(N2CCN(C)CC2)cc1,-40%,11*,?,10µM*
